IL-1B inflam inh = inflammasome signaling inhibition, IL-1 beta readout. hit rate 4.7% among 360,000. activity change, % at 57.5 µM. AID 743279. THP-1 LPS/ATP IL-1B secretion, AlphaLISA, 16 h; active compounds read low; in the data active means activity change below about -50%; inconclusive means mostly about -30% to -49%; further: on the % scale 0 is the no-effect control and ±100 the full control effect
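Secreted IL-1B measured by AlphaLISA bead assay after 16 h compound exposure of THP-1 cells; compounds (final up to 57.5 uM) added 1 h before LPS (250 ng/mL) and ATP (1.25 mM) stimulation; lower signal means less secretion.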
SW480 rerep = inducers of DNA re-replication in SW480 colon cancer cells; Potency, µM (highest dose often 46.1 µM), for the others: at the top dose re-replication activation, hits mostly activators; AID 624297; SW480 DNA re-replication, Hoechst DNA content imaging, 48 h; hit rate 1.8% among 340,000; further: potency means the concentration at half of the fitted maximal effect; % of control where 0% means no effect; nearly all actives have a fitted effect of over 55% in size
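First, 250 cells per well were seeded. Next, compound or vehicle (23 nL) was pinned in, plates sat 48 hr at 37 C. Finally Hoechst was added for 40 min before fluorescence scanning.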
PINK1 expr mod = PINK1 expression modulation; PINK1 immunofluorescence, high-content cytometry, 24 h; Potency, µM (titrated, usually from 76.6 µM), inactives show at the highest dose activation (PINK1 increase), usual class: activators; hit rate 0.2% among 410,000; active means well fitted activation curve with a large enough effect; inconclusive means small, poorly fitted or top-dose-only effect; cell line not stated here; further: potency means the concentration at half of the fitted maximal effect; % of control where 0% means no effect; nearly all actives have a fitted effect of over 65% in size
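Cells are seeded, rested 12 hours, then given compound at five concentrations or DMSO for 24 hours. After fixation, blocking and antibody staining, PINK1 amount and mitochondrial localization are scored; CCCP serves as control.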
MCF10A rerep = inducers of DNA re-replication in MCF 10A breast cells; hit rate 2.9% among 350,000; Potency, µM (highest dose often 46.1 µM), without a hit: at the top dose activity, positive = re-replication, most hits filed as activators; AID 624296; MCF 10A DNA re-replication, Hoechst nuclear intensity, 48 h; further: potency means the concentration at half of the fitted maximal effect; % of control where 0% means no effect; nearly all actives have a fitted effect of over 50% in size
ATXN viability = viability counter-screen for ATXN expression inhibitors. hit rate 0.49% among 400,000. Potency, µM (series often up to 56.7 µM), most hits filed as cytotoxic. S2 cells (HEK-293 line with an ATXN2-luciferase reporter) viability, CellTiter-Fluor protease fluorescence, 24 h. AID 651635; further: potency means the concentration at half of the fitted maximal effect; nearly all actives have a fitted effect of over 40% in size
ATXN2 expr inh = ATXN2 expression inhibition. HEK-293 ATXN2-luciferase reporter, luminescence, 24 h. hit rate 0.72% among 360,000. Potency, µM (top dose mostly 57 µM), for the others: at the highest dose activity change, negative = inhibition, usual class: inhibitors; further: potency means the concentration at half of the fitted maximal effect; on the % scale 0 is the no-effect control and ±100 the full control effect; nearly all actives have a fitted effect of over 55% in size
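ATXN2-luciferase reporter cells (luciferase flanked by upstream and downstream ATXN2 gene portions) were treated 24 h at 37 °C with compounds at up to 57 uM. SteadyGlo luminescence gave expression; GF-AFC fluorescence gave viability.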
* = called active by the depositor; i = inactive; ? = inconclusive; . = not tested or not shown; [ ] = another dose, or the depositor's remark. Hits are enriched below; roughly 7.1% of the tested compounds scored in any of these assays. Unless noted, the call rests on the fitted dose curve; in most records, active means well fitted curve in the direction sought with a large enough effect; inconclusive means small, poorly fitted or top-dose-only effect, or another doubt; inactive means no such curve, though single readings can be large; an effect the other way counts as inactive or inconclusive.

SMILES | IL-1B inflam inh | SW480 rerep | PINK1 expr mod | MCF10A rerep | ATXN viability | ATXN2 expr inh
O=C(/C=C/c1ccc(F)cc1)NC(=S)NC1CCCCC1 | -2.0 | 3.6% | 2.6% | -1.3% | i | .
Cc1cc(C)cc(OCC(=O)Nc2ccc(F)cc2)c1 | -51.9* | 13.5% | -3.0%[38.3 µM] | ? | i | 13.2%
Cc1ccccc1C(=O)Nc1nnc(S(=O)(=O)N2CCCc3ccccc32)s1 | . | . | 0.6% | . | i | 23.3%
Cc1ccc2nc(-c3ccc(N=Nc4cc(S(=O)(=O)O)c5ccccc5c4O)cc3)sc2c1S(=O)(=O)O | . | . | -0.5% | . | . | .
CC(=O)c1cccc(Nc2cc(C)nc3nc(-c4ccccc4C)nn23)c1 | . | . | 0.0% | . | i | -4.2%
O=C(Nc1cccc2nsnc12)c1ccc(-c2cccc(Cl)c2)o1 | 1.8 | 3.4%[9.22 µM] | 25.4% | 5.8µM* | i | -6.0%
O=C(NCCO)c1cn(C2CCCN(Cc3cccc(C(F)(F)F)c3)C2)nn1 (centres undefined) | . | . | -0.7% | . | i | .
Cc1ccc(C(C(=O)NC(C)(C)C)N(CC2CCCO2)C(=O)c2csnn2)cc1 (centres undefined) | -13.9 | 5.0% | 3.5% | -5.6% | i | -3.3%
CCN(CC)S(=O)(=O)c1ccc(N/N=C(\C)c2ccncc2)nc1 | -5.3 | ? | -1.1% | ? | i | 2.8%
Cc1ccc2c(c1)C(=O)C(=O)N2CC(=O)Nc1ccccc1NC(=O)c1ccccn1 | 38.9 | 18.4µM* | 2.6% | 13µM* | i | 0.0%
N/C(=N\N=Cc1ccc2c(c1)OCO2)NN=Cc1ccc2c(c1)OCO2 | -98.5* | ? | -0.4% | 23.1µM* | 29.9µM* | 0.0%
CCNc1nc(NCc2ccco2)c2ccccc2n1 | . | . | 4.1% | . | . | .
O=C(CCCCC(=O)NN=Cc1ccccc1O)NN=Cc1ccccc1O | 123.2 | 1.46µM* | ? | ? | i | ?
COc1ccc(N2CCN(c3ccnc4cc(Cl)ccc34)CC2)cc1 | -56.2* | 3.2% | 3.5% | ? | i | ?
Cc1cc(C)cc(-n2nnc(-c3nc(-c4ccccc4F)no3)c2C)c1 | . | . | 1.3% | . | . | .
CCOc1ccc(OCc2ccc(C(=O)N/N=C(\C)c3ccccn3)cc2)cc1 | 113.3 | ? | 2.3% | ? | ? | 2.82µM*
O=C(CSC1=NC2(CCCCC2)N=C1c1ccccc1)Nc1ccc2c(c1)OCCO2 | -80.4* | ? | 1.4% | ? | i | 0.6%
CC1=C(C(=O)Nc2ccccc2)C(c2ccc(O)cc2)n2nc(-c3ccc(Cl)cc3)nc2N1 (centres undefined) | . | . | 1.0% | . | 28.2µM* | 0.0%
Cc1ccc(-c2noc(-c3ccc(NC4CCCC4)c([N+](=O)[O-])c3)n2)cc1 | . | . | 2.9% | . | i | 36.7%
COC(=O)c1ccc(C(C(=O)NCc2ccccc2)N(Cc2ccco2)C(=O)c2cnccn2)cc1 (centres undefined) | -59.2* | -8.5% | . | ? | i | 15.5%
O=C(NCCCCCCNC(=O)OCc1ccccc1)OCc1ccccc1 | -6.2 | 0.7% | 4.5% | -0.7% | i | -17.3%
COc1ccc(C2NC(=O)c3sc4nc(C)c(C(C)=O)c(-c5ccc(Cl)cc5)c4c3N2)cc1 (centres undefined) | 5.5 | ? | 9.1% | 16.4µM* | i | -22.4%
Cc1cc(C(N)=O)c2ccccc2n1 | 15.6 | -1.7% | . | ? | i | 4.1%
COCCNC(=O)CSc1nnc(-c2ccc(OC)c(OC)c2)c(-c2ccc(OC)c(OC)c2)n1 | . | . | 1.7% | . | . | .
Cc1ccc(C(=O)CCS(=O)(=O)c2ccc(Br)cc2)cc1 | ? | ? | 4.0% | ? | i | -3.0%
SMILES | IL-1B inflam inh | SW480 rerep | PINK1 expr mod | MCF10A rerep | ATXN viability | ATXN2 expr inh
Oc1c(Cl)cc(Cl)cc1CNc1nc2ccccc2[nH]1 | -84.1* | 1.5% | 29.0% | ? | ? | 1.4%
Cc1cccc2nc(-c3ccccc3)nc(N[C@@H](CO)c3ccccc3)c12 | -63.2* | 28.8% | ? | ? | i | -13.7%
CCCN(CCC)C(=O)C1CCCN(c2ncnc3onc(-c4ccc(F)cc4)c23)C1 (centres undefined) | . | . | 0.5% | . | i | 1.7%
O=C(O)c1ccc(-n2ncc(Cl)c(Cl)c2=O)cc1 | -102.1* | . | -0.1% | . | ? | .
COc1ccc(OC)c(CCNC(=O)Cn2ncc3c([nH]c4ccccc43)c2=O)c1 | . | . | 2.2% | . | i | 10.0%
COc1ccc(-c2cc(C(=O)NCCc3ccc(OC)c(OC)c3)c3ccccc3n2)cc1 | . | . | -0.2% | . | . | .
CC1=Nc2cc(C(=O)NCC3CCCO3)ccc2Sc2ccc(Br)cc21 (centres undefined) | 58.6 | ? | 3.7% | 18.4µM* | ? | .
COc1ccc2c(c1)CCc1c-2nc2ccccc2c1N1CCOCC1 | ? | ? | -2.1% | 16.4µM* | i | -26.0%
Cc1ccc(S(=O)(=O)Nc2ccc3c(c2)c(C(=O)OC(C)C)c(C)n3S(=O)(=O)c2ccc(C)cc2)cc1 | . | . | -1.7% | . | . | .
O=C(C[n+]1cccc(CNC(=O)c2ccc(OC(F)F)cc2)c1)Nc1ccc(F)cc1 | -16.2 | . | 0.4% | 3.3% | i | 0.3%
COc1ccc(C2N3CC4(C)CN2CC(c2ccccc2)(C3)C4=O)cc1 (centres undefined) | . | . | -0.1% | . | ? | -10.3%
CCc1ccc(NC(=O)C2CCN(S(=O)(=O)c3cccc(-c4noc(C)n4)c3)CC2)cc1 | . | . | 1.0% | . | ? | ?
CCN(C(=O)Cn1c(SCc2ccccc2F)nc2cccnc21)c1ccccc1 | . | . | 0.9% | . | . | .
COC(=O)c1cn([C@@H]2C[C@@H](C(=O)Nc3cccc(SC)c3)N(C3CCCC3)C2)nn1 | . | . | 1.3% | . | i | .
COc1ccc(OC)c2sc(N(CCCN(C)C)C(=O)CCS(=O)(=O)c3ccccc3)nc12 | -107.5* | ? | -2.0% | 5.8µM* | . | ?
COc1cc(C(=O)Oc2cccc(C=O)c2)cc(OC)c1OC | 20.2 | 16.4µM* | 2.4%[38.3 µM] | 2.2% | i | -5.1%
Nc1c(C(=O)NCc2ccccc2)c2nc3ccccc3nc2n1-c1ccc2c(c1)OCO2 | -11.7 | 4.9% | 3.9%[38.3 µM] | 11.5% | i | 22.4µM*
CCN1CCN(C(=O)c2cc(NC(=O)COC)cc3nc(-c4ccncc4)n(C)c23)CC1 | . | . | 1.2% | . | i | .
c1ccc2[nH]c(CSc3nnc(-c4ccncc4)o3)nc2c1 | 14.7 | 4.9%[9.22 µM] | 3.2% | 0.3% | i | -1.8%
CCc1ccc(S(=O)(=O)NCc2ccc3c(c2)CCN3C(=O)c2ccc(C)cc2)cc1 | . | . | 0.0% | . | . | .
O=S(=O)(c1ccccc1)N(CC1CO1)c1ccccc1 (centres undefined) | -23.1 | 1.1% | 1.2% | -2.6% | i | -1.0%
COc1ccc(C2c3c(-c4ccccc4O)n[nH]c3C(=O)N2CCc2ccc(OC)c(OC)c2)cc1 (centres undefined) | -51.4* | -3.4% | 2.2% | ? | ? | 0.0%

Assay outcomes deposited in PubChem BioAssay by National Center for Advancing Translational Sciences (NCATS).
